According to PubChem BioAssay AID686971 (National Center for Advancing Translational Sciences (NCATS), 2013):
The whole screen tested about 360,000 compounds, of which about 7,500 (2.1%) were called active. A call without a number means that no potency is given here. Not shown: some 8% with an inconclusive outcome. Calls come from the whole dose curve; as a rule, active = well fitted cell-killing curve with a large enough effect; inconclusive = small, poorly fitted or top-dose-only effect, or effect the other way, or another doubt; inactive = no such curve, though single readings can be large or run the other way. The full list was thinned out, with actives kept by preference.
Potency is the fitted concentration of half-maximal effect.

Test: qHTS for induction of synthetic lethality in tumor cells producing 2HG: qHTS for the HT-1080-IDH1KD cell line
Details: HT-1080 IDH1 knockdown viability, ATP luminescence, 48 h; series mostly up to 46.1 µM
How it was run: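 After a 2 h attachment period, IDH1KD HT-1080 cells took pin-transferred compound for 48 h at 37 °C; ATP-based luminescence after 10 min room-temperature reagent incubation reported viability.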
In the case of `C[C@H]1NS(=O)(=O)c2cc(Cl)ccc2O[C@@H]1c1ccccc1`, the Potency is reported as “inactive”. In the case of `Cc1cc(=O)oc2cc(OCCC[n+]3ccccc3)ccc12`, the Potency is reported as “inactive”. For `CC(=O)OC[C@@H]1CN(Cc2ccccc2)C[C@H](n2cnc3c(NCc4ccco4)ncnc32)O1`, the Potency was “inactive”. For `CC1CC(C)CN(CCOc2cccc3ccccc23)C1` (stereo not given), the Potency was “inactive”. In the case of `O=C(NCc1ccccn1)[C@@H]1CCCN1C(=O)[C@@H]1CCCN1C(=O)c1ccccc1`, the Potency is reported as “inactive”. In the case of `CC1CCCN(S(=O)(=O)c2ccc(C(=O)Nc3nnc(-c4ccncc4)o3)cc2)C1` (stereo not given), the Potency is reported as “inactive”. In the case of `Cc1ccc(Cc2c(-c3ccco3)nc3ccc(Cl)cn23)cc1`, the Potency is reported as 16.4 µM (active). In the case of `CCOC(=O)c1cc(-c2sc(NC(=O)c3ccccc3)nc2C)n(-c2ccc(Br)cc2)n1`, the Potency is reported as “inactive”. For `COc1cccc(C(O)c2nc(-c3ccc(C)c(C)c3)cs2)c1` (stereo not given), the Potency was “inactive”. For `COc1ccc(-c2nn(-c3ccccc3)cc2CN2CCCO2)c(F)c1`, the Potency was “inactive”. With `Cc1ccc(S(=O)(=O)Nc2nc(N)n(-c3ccccc3)n2)cc1` the Potency was “inactive”. In the case of `O=S1(=O)CCN(C2CCCCCCCCCCC2)CC1`, the Potency is reported as “inactive”. For `Cc1cccc(S(=O)(=O)N(C)C[C@@H]2OCc3cnnn3CCCC(=O)N([C@H](C)CO)C[C@@H]2C)c1`, the Potency was “inactive”. In the case of `CCOc1c(OC)cc(C2C(C#N)=C(N)Oc3n[nH]c(-c4ccncc4)c32)cc1OC` (stereo not given), the Potency is reported as “inactive”. In the case of `CC(CN1CCOCC1)OC(=O)c1ccc(Cl)cc1Cl` (stereo not given), the Potency is reported as “inactive”. In the case of `CC(=NNC(N)=O)C1CC2CCC1CC2` (stereo not given), the Potency is reported as “inactive”. For `CC(C)C[C@H]1CN([C@@H](Cc2ccccc2)CN2CCC[C@@H]2CN2C(=O)C(=O)NC[C@@H]2Cc2ccc(O)cc2)C(=O)C(=O)N1CCc1ccccc1`, the Potency was “inactive”. In the case of `CCN1CCN(CC(=O)Nc2sc3c(c2C#N)CCC3)CC1`, the Potency is reported as “inactive”. For `O=C(N/N=C/c1ccc(Cl)cc1)c1nc2ccc([N+](=O)[O-])cc2c(=O)[nH]1`, the Potency was “inactive”. For `CCCCN(C(C)=O)c1ccc2c(c1)C1CC2CCN1Cc1ccccc1` (stereo not given), the Potency was “inactive”. For `COc1ccc(-c2nnc(SC(C)C(=O)NC3CC3)o2)cc1` (stereo not given), the Potency was “inactive”. For `CC(=O)Nc1cnc(-c2ccc(O)cc2C)cn1`, the Potency was “inactive”. For `NC(=O)NC(CC(=O)NNC(=O)c1ccccn1)c1ccc(Cl)cc1` (stereo not given), the Potency was “inactive”. For `CN(C)CCOCCOc1ccc(Cl)c2ccccc12`, the Potency was 20.6 µM (active). In the case of `COC(=O)[C@]12CCCCC=C1N(Cc1ccccc1)C(=O)[C@H](CC(=O)NCc1ccc(C)o1)C2`, the Potency is reported as “inactive”. For `COC(=O)COc1cccc2c(=O)n(CC(=O)NCc3ccccc3)ccc12`, the Potency was 2.31 µM (active). In the case of `COc1ccc(S(=O)(=O)N2CCCCC2c2cc(C(=O)NCc3ccc(F)cc3)no2)cc1` (stereo not given), the Potency is reported as “inactive”. For `COc1cccc(/C=N/NC(=O)CNC(=O)c2ccc(S(=O)(=O)N3CCOCC3)cc2)c1OC`, the Potency was “inactive”. For `COc1cccc2c1C(=O)c1c(O)c3c(c(O)c1C2=O)CC(O)(C(C)=NNC(=O)c1ccc(Cl)c(Cl)c1)CC3OC1CC(N)C(O)C(C)O1` (stereo not given), the Potency was 1.16 µM (active). In the case of `COc1cc(C(=O)OCCCN2CCOCC2)cc(OC)c1OC`, the Potency is reported as “inactive”. For `COc1ccccc1CN1CCN(C(c2ccccc2)c2ccccc2)CC1`, the Potency was “inactive”. For `COc1cccc(C(=O)Nc2ccc(N3CCCC3)cc2)c1`, the Potency was 18.4 µM (active). For `C[C@@H]1CC[C@@]2(OC1)O[C@H]1C[C@H]3[C@@H]4CC=C5C[C@@H](O)[C@H](O)C[C@]5(C)C4CC[C@]3(C)[C@H]1[C@@H]2C` (stereo not given in full), the Potency was “inactive”. For `CCN(CC)C(=O)C1=C(C)N(Cc2ccc(OC)cc2)C(=O)C(CC(=O)NCCCCc2ccccc2)C1` (stereo not given), the Potency was “inactive”. In the case of `COc1cccc(-c2ccc3c(c2)N(Cc2ccccc2OC)C(=O)C(C)S3)c1` (stereo not given), the Potency is reported as “inactive”. In the case of `O=C(CCl)Nc1cccc(CP(=O)(c2ccccc2)c2ccccc2)c1`, the Potency is reported as 5.17 µM (active). In the case of `C=CCN(CC=C)S(=O)(=O)c1ccc(C(=O)Nc2nc3c(s2)CCc2ccccc2-3)cc1`, the Potency is reported as 14.6 µM (active). With `COc1cc(F)ccc1-c1cc(C(=O)NCC2CCCCC2)[nH]n1` the Potency was “inactive”. For `Cc1ccc(NC(=O)c2cccs2)cc1S(=O)(=O)N(C)C`, the Potency was “inactive”. With `Cc1cc(C(=O)CCl)c(C)n1CC1COc2ccccc2O1` (stereo not given) the Potency was 14.6 µM (active). With `C[C@@H]1CN([C@H](C)CO)C(=O)c2cc(Br)cnc2O[C@@H]1CN(C)Cc1cncnc1` the Potency was “inactive”. In the case of `CNc1cncc(-c2ccc(NS(C)(=O)=O)cc2)n1`, the Potency is reported as 5.8 µM (active). For `C=CCNc1nc(N)c([N+](=O)[O-])c(NC2CCCCC2)n1`, the Potency was “inactive”. With `COCCNc1nc(NCc2ccc(NC(C)=O)cc2)c2sccc2n1` the Potency was “inactive”. For `Cc1nnc(SC(C)C(=O)c2c[nH]c3ccccc23)n1C1CC1` (stereo not given), the Potency was “inactive”. In the case of `CCOC(=O)C1(C)CCCN(C(=O)c2cccc(Cl)c2)C1` (stereo not given), the Potency is reported as “inactive”. With `CCOc1ccc(NC(=O)c2ccccc2NS(C)(=O)=O)cc1` the Potency was “inactive”. With `COc1ccc2c(CC(=O)N3CCc4cc(OC)c(OC)cc4C3)coc2c1` the Potency was “inactive”. In the case of `COc1ccc(NC(=O)C2(C)Cc3c(-c4ccc(C(N)=O)cc4)ccnc3O2)cc1` (stereo not given), the Potency is reported as “inactive”. In the case of `CN(CCO)C(=O)c1nc[nH]c1C(=O)N(C)Cc1ccccc1`, the Potency is reported as “inactive”. In the case of `COc1ccc(/C=C(\C#N)c2c[nH]c3ccccc23)cc1`, the Potency is reported as 0.731 µM (active). With `COC(=O)C1C(=O)c2c([nH]c(C(=O)OCCSC)c2C)CC1C` (stereo not given) the Potency was “inactive”. In the case of `Cc1[nH]c2ccccc2c1C(=O)C(=O)NCc1nnnn1-c1cccc(F)c1`, the Potency is reported as “inactive”. With `Cc1cccc(NC(=O)c2nnn(-c3cccc(C(F)(F)F)c3)c2N)c1` the Potency was “inactive”. For `Cc1ccc(S(=O)(=O)N2[C@@H](Cc3ccccc3)CO[C@H]2CC(=O)OCc2ccccc2)cc1`, the Potency was “inactive”. With `Cc1nn(C)c(C)c1NS(=O)(=O)c1ccc(OC(F)(F)F)cc1` the Potency was “inactive”. With `CC1(C)C2CCC1(C)C(OC(=O)c1ccc(O)cc1)C2` (stereo not given) the Potency was “inactive”. For `N#CC1(Nc2ccc3c4c(cccc24)CC3)CCCCC1`, the Potency was “inactive”. With `CC(=O)Nc1ccc(S(=O)(=O)NNC(=O)CCc2ccccc2)cc1` the Potency was “inactive”. For `COc1cccc(NC(=O)Nc2ccc(F)cc2)c1`, the Potency was “inactive”. In the case of `Cc1cc(Cl)ccc1-c1nc(NCCN(C)C)nc2ccsc12`, the Potency is reported as 23.1 µM (active). For `COc1cccc(-c2cc3nc(NCCOc4ccccc4Cl)n(C)c(=O)c3s2)c1`, the Potency was “inactive”. With `COc1ccc(-c2c(C#N)cnc(C)c2C)c(O)c1OC` the Potency was “inactive”. With `COc1ccc(Nc2cc(=O)oc3ccccc23)cc1` the Potency was 5.8 µM (active). In the case of `C=CCc1ccc(OCCOc2cccc(/C=N/n3cnnc3)c2)c(OC)c1`, the Potency is reported as “inactive”.
